Assay outcomes deposited in PubChem BioAssay by several laboratories.
Only some compounds are listed: those with a hit (about 2.5% of all), similar ones and a draw of the others.
ANO1 activ: TMEM16A chloride channel activators or potentiators, primary screen, cell-based, HTS; B-score at 10 µM; actives 0.3% (n = 340,000); HEK293 TMEM16A/YFP-H148Q/I152L, iodide quench fluorescence; hits give low values;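 active = fluorescence-ratio B-score plate-corrected deviation score at least 3 library SD below zero, with starting fluorescence score within 5 deviations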;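 also: channel opened by trigger with iodide after compound preincubation; score built on the fluorescence ratio of max minus min over baseline; more negative score means more quench and so TMEM16A activation or potentiation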
CHT allo act: CHT positive allosteric modulators, primary screen, cell-based, membrane potential dye, choline EC20 | High affinity choline transporter 1 (Homo sapiens), Q9GZV3 | B-score at 10 µM | CHT-expressing cells; hits give high values; LV-AA mutant CHT in HEK293 cells | actives 0.49% (n = 310,000);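 active = initial fluorescence not abnormally high and integrated response B-score, plate-corrected, over 3 SD above library mean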
ANO1 block: TMEM16A chloride channel inhibitors, primary screen, cell-based, HTS | normalized B-score (activity score, 25-100; higher = stronger inhibition) at 10 µM | Anoctamin-1 (Mus musculus), Q8BHY3 | actives 1.2% (n = 310,000) | HEK293 TMEM16A/YFP iodide influx fluorescence, ionomycin;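 active = ratio plate-corrected score three or more library SD toward inhibition, starting fluorescence score within five deviations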;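 also: score derived from kinetic fluorescence span divided by baseline fluorescence per well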
PKA-R1A activ: activators of PKA-R1A holoenzyme, primary screen, biochemical, fluorescence polarization, Cy5-IP20, bovine R1A, mouse PKAc; PKA-R1A dissociation; scaled: DMSO 0%, 113 µM cGMP 100%; activation, % at 11.4 µM; actives 0.083% (n = 340,000); cAMP-dependent protein kinase type I-alpha regulatory subunit (Bos taurus) + …;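 active = percent activation above the mean of all tested compounds plus 3 SD, cut at about 19% in these data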;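 also: higher means more PKAc released from R1A so a rise in polarization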
CHT block: inhibitors of human choline transporter CHT; CHT-expressing cells, membrane potential dye, choline response; hits give low values; actives 0.86% (n = 310,000); B-score at 10 µM; High affinity choline transporter 1 (Homo sapiens), Q9GZV3;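 active = B-score over 3 SD under the library average, and starting fluorescence ratio not unusually high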;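 also: choline stimulus applied at its EC90 after an EC20 pre-addition; B-score computed on integrated fluorescence ratio after choline addition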
PKA-R2B activ: activators of PKA-R2B holoenzyme, primary screen, biochemical, fluorescence polarization, Cy5-IP20, human; activation, % at 11.4 µM; AID 504700, 2011; actives 0.079% (n = 340,000); PKA-R2B holoenzyme dissociation; R2B truncated from residue 108, S112A mutant; 0% DMSO only, 100% 113 µM cGMP;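 active = activation above a cutoff set at the mean over all compounds plus 3 SD, cut at about 18% in these data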;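 also: higher means more holoenzyme dissociation and a rise in polarization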
Target sequence (P31323 whole entry, looked up, other chains not shown, the tested form may be a part): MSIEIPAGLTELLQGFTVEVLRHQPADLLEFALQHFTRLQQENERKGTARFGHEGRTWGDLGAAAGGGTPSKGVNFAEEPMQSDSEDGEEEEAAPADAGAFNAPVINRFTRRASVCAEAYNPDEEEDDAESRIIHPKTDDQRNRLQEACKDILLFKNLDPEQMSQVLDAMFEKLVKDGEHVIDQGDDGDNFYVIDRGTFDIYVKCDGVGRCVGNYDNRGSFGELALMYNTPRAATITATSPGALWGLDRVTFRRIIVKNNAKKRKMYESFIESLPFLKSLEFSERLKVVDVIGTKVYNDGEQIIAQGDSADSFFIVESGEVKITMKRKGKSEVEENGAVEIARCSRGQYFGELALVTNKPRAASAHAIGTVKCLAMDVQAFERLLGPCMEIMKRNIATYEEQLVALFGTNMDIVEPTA
* marks the source's active call; other numbers are inactive results; i = inactive; . = no result shown.

SMILES	ANO1 activ	CHT allo act	ANO1 block	PKA-R1A activ	CHT block	PKA-R2B activ
CCOC(=O)c1c(NC(=O)CSc2nnnn2-c2ccc(OC)cc2)sc(C)c1C	i	i	25*	-5.1	i	-3.1
O=C(COc1ccc(Br)cc1F)Nc1nnc(C2CC2)s1	i	.	.	-3.7	.	5.4
CC12OC1C1(O)CCCC1=CC2=O (centres undefined)	.	i	i	.	i	.
O=C(N/N=C/c1cccnc1)c1ccc([N+](=O)[O-])cc1	i	6.82*	i	-19.1	i	-1.6
O=C(c1ccc2ccccc2c1)C1CCCN(C(=O)c2noc3c2CCCC3)C1 (centres undefined)	i	i	25*	2.1	i	-6.9
Cc1nnc(SCc2nnc(-c3ccccc3Br)o2)s1	-7.89*	i	i	-3.0	i	2.2
CCN(CCn1cccn1)Cc1cn[nH]c1-c1cccc2ccccc12	-6.24*	i	i	-6.0	i	2.2
N#CCCN(Cc1ccccc1)C(=O)Nc1ccc(F)cc1	i	i	i	-8.7	i	-4.6
Clc1ccc(-c2nnc(SCc3nc(-c4ccccc4)no3)o2)cc1	-4.7*	i	i	-9.1	i	-5.2
CN1C(=O)/C(=C/c2ccccc2F)Sc2ccc(C(=O)N3CCCC3)cc21	i	i	25*	-0.1	i	-4.9
COc1cc(SC#N)ccc1N=Cc1c(C)[nH]n(-c2ccc(Cl)cc2)c1=O	i	i	i	-9.2	i	4.3
CCCS(=O)(=O)c1nc(S(=O)(=O)c2ccc(C)cc2)c(NCCCN2CCCC2=O)s1	i	i	i	-8.2	i	5.8
Cc1ccc(S(=O)(=O)N(CC(=O)NCCC2=CCCCC2)Cc2ccccc2F)cc1	i	i	25*	-4.5	i	6.8
CCC(=O)N(CCC(c1ccco1)C(C)C)Cc1ccccc1 (centres undefined)	i	i	i	-0.2	i	2.0
COc1ccc(C(C)C)cc1S(=O)(=O)Nc1cccnc1	.	.	.	-4.1	.	-10.4
O=S(=O)(c1ccc(Cl)s1)N1CCN(C/C=C/c2ccccc2)CC1	-6.97*	i	i	-8.4	i	-8.0
O=C(O)CNS(=O)(=O)c1ccc2c(c1)C(=O)c1cc(S(=O)(=O)NCC(=O)O)ccc1-2	i	i	i	2.5	i	10.2
COc1ccc2nc3ccccc3[n+]([O-])c2c1	-10.4*	.	.	-9.7	.	4.9
CCS(=O)(=O)C1=NN2C(=N)/C(=C\c3ccc(OS(=O)(=O)c4ccccc4)c(OC)c3)C(=O)N=C2S1	.	i	i	.	-5.35*	.
N#Cc1ccc(-c2nc3ccc(Br)cc3c(=O)n2O)cc1	i	i	i	-4.2	i	-3.0
COc1ccc(CCNc2nc(C)nc3c2oc2ccccc23)cc1OC	i	i	i	1.0	i	-5.0
COc1ccc(OC)c(Cc2nnc(CCC(=O)N3CCCCC3)o2)c1	i	i	i	-3.0	i	9.7
O=C1OCCC1Sc1nc2ccccc2n1Cc1ccccc1 (centres undefined)	i	i	i	-1.5	i	2.7
CN(CC(=O)Nc1ccc(N2CCOCC2)cc1)C(=O)CCc1cc(C(C)(C)C)c(O)c(C(C)(C)C)c1	i	i	i	4.3	i	-7.4
CCc1ccc(CC2S/C(=C(\C#N)C(C)=O)NC2=O)cc1 (centres undefined)	i	i	100*	3.8	i	-9.4
Cc1ccc(S(=O)(=O)N2CCN(c3ncnc4scc(-c5ccccc5)c34)CC2)cc1	-31.1*	.	.	0.2	.	-3.6
CC(=O)c1ccc(NC(=O)c2ccc(C)c(S(=O)(=O)N3CCOCC3)c2)cc1	i	i	i	-3.0	i	8.0
